Bioassay records as filed in PubChem.
TTR transcr act – increases transthyretin transcription; activation, % at 16.7 µM; SH-SY5Y TTR promoter Gaussia luciferase, luminescence; 100% = recombinant luciferase protein wells; 92,000 tested, 1.3% active;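 active means activation above the mean of all tested compounds plus 3 SD, cut at about 9.5% in these data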;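 further: cells exposed to compounds for one day before reading; 0% = median of all test compound wells on the plate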
TTR inh HuH7 – decreases TTR transcription in HuH7 cells in activator counter-screen. shares compounds with TTR transcr act. HuH7 TTR promoter-Gaussia luciferase reporter, luminescence. inhibition, % at 16.7 µM. 1,100 tested, 4% active. AID 1117279;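 active means average inhibition above the solvent-only control wells' mean plus 3 SD, cut at about 15% in these data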;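 further: 0% = cells with DMSO only and 100% = cells with inhibitor control FD; inhibitors lower well luminescence so higher value means more inhibition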
TTR act confirm – confirmation of human transthyretin transcription activators. shares compounds with TTR transcr act. SHSY5Y TTR promoter Gaussia luciferase, luminescence; 100% = purified Lucia enzyme wells, no cells. activation, % at 16.7 µM. 1,100 tested, under 10 active. AID 1117280;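 active means mean activation above a set limit taken from the earlier primary screen, cut at about 11% in these data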;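 further: 0% = DMSO-treated cells and 100% = recombinant Lucia luciferase without cells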
Starred values were filed as active, the others as inactive. The entries come from a sample that favours hits as a whole.

SMILES	TTR transcr act	others
CN(CCc1ccccc1)C(C(=O)Nc1ccc2c(c1)OCCO2)c1ccnc2ccccc12 (configuration not stated)	-2
CCOC(=O)c1cnn(-c2ccccc2)c1NC(=O)CCl	-1
CNc1c2cccc(C)c2nc2c(C(=O)NCCN(C)C)cccc12	1
O=c1[nH]n(-c2ccc(Cl)cc2)c2ncccc12	14*	TTR inh HuH7=0;TTR act confirm=-1
CN(CC(=O)Nc1ccccc1Cl)C(=O)COC(=O)c1nc(Cl)c(Cl)c(Cl)c1Cl	-1
CN(C)[C@H]1CCN(c2ccc3c(c2)O[C@@H]2CCN(C2)S3(=O)=O)C1	1
C[C@@H]1CN([C@@H](C)CO)C(=O)CCCn2nncc2CO[C@H]1CN(C)C(=O)Nc1ccc(N2CCN(C)CC2)cc1	3
CCOC(=O)C(NC(=O)c1cccc(Cl)c1)(OCc1ccc(F)cc1)C(F)(F)F (configuration not stated)	25*	TTR inh HuH7=-9;TTR act confirm=-1
Cc1ccc(N2CCN(C(=O)c3cc(COc4c(C)cccc4C)on3)CC2)c(C)c1	1
CC(C)(C)c1ccc(C(=O)Nc2cc(Cl)ccc2-c2nn[nH]n2)cc1	-3
COCCn1c(SCC(=O)Nc2ccc(S(N)(=O)=O)cc2)nc2ccccc21	9.8*	TTR inh HuH7=-8;TTR act confirm=-1
CCN(CC)S(=O)(=O)c1cccc(C(=O)NC(C(=O)Nc2nnc(C)s2)C(C)C)c1 (configuration not stated)	0
N#CC1=C(N)NC(=S)C(C(N)=O)C1c1ccccc1F (configuration not stated)	12*	TTR inh HuH7=-25;TTR act confirm=0
CC(C)(C)S(=O)N1Cc2cc(CO)cc(-c3ccccc3)c2[C@H]1CCO (some centres not stated)	0
CCCn1c(=N)n(CC(=O)c2cccs2)c2ccccc21	4
CC(=O)NC(C)c1cc(Cl)c2cccnc2c1O (configuration not stated)	-6
CCOC(=O)C1=CN(Cc2cccc(-c3ccc(Cl)nc3)c2)S(=O)(=O)N(C)C1C (configuration not stated)	0
COc1cc(CN2CCC(C(=O)NC3CCCC3)CC2)cc(OC)c1O	0
O=C(NCC(c1ccccc1)c1ccccc1)[C@H](Cc1c[nH]c2ccccc12)NC1(C(=O)NC2CCCCC2)CCC1	0
O=c1[nH]c2ccccc2nc1NCc1ccccc1	-2
COC(=O)[C@]12C[C@H](CC(=O)NCC34CC5CC(CC(C5)C3)C4)C(=O)N(Cc3cccc4ccccc34)C1=C[C@H](C1CCCC1)O[C@@H]2C	2
O=C(Nc1cccc(OC(F)(F)F)c1)C1Cc2c(-c3ccccc3Oc3ccccc3)ccnc2O1 (configuration not stated)	-1
COc1ccc(C(=O)CSc2ccc(-c3ccccc3)nn2)cc1	0
CC(O)Cc1cn([C@@H](CCCCNC(=O)OC(C)(C)C)C(=O)N2CCN(C(=O)OC(C)(C)C)CC2)nn1 (some centres not stated)	1
COc1ccc2oc(=O)c(C(=O)NCc3ccco3)cc2c1	0
SMILES	TTR transcr act	others
CC1(C)CC(=O)C2=C(C1)OC(N)=C(C#N)[C@@H]2c1ccccc1[N+](=O)[O-]	0
CCc1cc2c(SCC(=O)C(C#N)=C3N(C)c4ccccc4N3C)ncnc2s1	9.9*	TTR inh HuH7=-29;TTR act confirm=0
C=CCNC(=S)Nc1sc2c(c1C(=O)OCC)CC(C)(CC)OC2 (configuration not stated)	0
COc1ccc(CNc2ncc(-c3ccccc3)n2C)c(OC)c1OC	11*	TTR inh HuH7=5;TTR act confirm=-1
O=C(COC(=O)c1ccccc1OCc1ccccc1Cl)NCC1CCCO1 (configuration not stated)	-2
COc1cccc(OCc2cc(C(=O)N3CCN(C4CCCC4)CC3)no2)c1	1
Cc1c(CCO)c(=O)n2n1CCCC2	1
O=C(NCCc1ccccc1)c1c(O)c2ccccc2[nH]c1=O	2
CCC(C)c1ccc(NC(=O)C2CCCN(c3ncccn3)C2)cc1 (configuration not stated)	-2
O=C(NC12CC3CC(CC(C3)C1)C2)c1cc(F)c(F)cc1Cl	0
Cc1cc(C)nc(NS(=O)(=O)c2ccc(NC(=O)C3CC3)cc2)n1	24*	TTR inh HuH7=-21;TTR act confirm=0
CC(C)CN(C(=O)c1cccc(Cl)c1)c1c(N)n(CC(C)C)c(=O)[nH]c1=O	5
Cc1ccc(/C=C/C2=NN(Cc3ccc(Cl)c(Cl)c3)C(=O)CC2)cc1	13*	TTR inh HuH7=7;TTR act confirm=0
O=S(=O)(CC1NCCc2ccccc21)NCCc1ccccc1 (configuration not stated)	0
COCCn1c(SCC(=O)Nc2cccc(S(N)(=O)=O)c2)nc2ccccc21	4
Cc1ccc(CN2CCCCC(NC(=O)Nc3ccccc3F)C2=O)cc1 (configuration not stated)	-2
Cc1ccc(CCNC(=O)c2cc(S(=O)(=O)N3CCCCC3)c[nH]2)cc1	-2
CC(CCN1C(N(C)C)=NC[C@@H]1C)c1ccccc1 (some centres not stated)	1
